# Laboratory results: PubChem BioAssay (EPA / NIEHS)
# Results filed as inconclusive are left out. Active and inactive are the calls of the source. Rule for the calls: active = hit-call score of the fitted dose curve at least 0.9, where 1 is the maximum; inconclusive = response in the unintended direction; inactive = score below 0.9.
# Tests used:
# [1] = molecular target: human Janus Kinase 2 (Jak2), JAK2 (gene 3717) (UniProt O60674); experiment: NVS_ENZ_hJak2: NovaScreen (NVS) Enzymatic Assay for human Janus Kinase 2 (Jak2) (AID 2283169)
# Sequence of human Janus Kinase 2 (Jak2), JAK2 (gene 3717) (O60674 whole entry, looked up): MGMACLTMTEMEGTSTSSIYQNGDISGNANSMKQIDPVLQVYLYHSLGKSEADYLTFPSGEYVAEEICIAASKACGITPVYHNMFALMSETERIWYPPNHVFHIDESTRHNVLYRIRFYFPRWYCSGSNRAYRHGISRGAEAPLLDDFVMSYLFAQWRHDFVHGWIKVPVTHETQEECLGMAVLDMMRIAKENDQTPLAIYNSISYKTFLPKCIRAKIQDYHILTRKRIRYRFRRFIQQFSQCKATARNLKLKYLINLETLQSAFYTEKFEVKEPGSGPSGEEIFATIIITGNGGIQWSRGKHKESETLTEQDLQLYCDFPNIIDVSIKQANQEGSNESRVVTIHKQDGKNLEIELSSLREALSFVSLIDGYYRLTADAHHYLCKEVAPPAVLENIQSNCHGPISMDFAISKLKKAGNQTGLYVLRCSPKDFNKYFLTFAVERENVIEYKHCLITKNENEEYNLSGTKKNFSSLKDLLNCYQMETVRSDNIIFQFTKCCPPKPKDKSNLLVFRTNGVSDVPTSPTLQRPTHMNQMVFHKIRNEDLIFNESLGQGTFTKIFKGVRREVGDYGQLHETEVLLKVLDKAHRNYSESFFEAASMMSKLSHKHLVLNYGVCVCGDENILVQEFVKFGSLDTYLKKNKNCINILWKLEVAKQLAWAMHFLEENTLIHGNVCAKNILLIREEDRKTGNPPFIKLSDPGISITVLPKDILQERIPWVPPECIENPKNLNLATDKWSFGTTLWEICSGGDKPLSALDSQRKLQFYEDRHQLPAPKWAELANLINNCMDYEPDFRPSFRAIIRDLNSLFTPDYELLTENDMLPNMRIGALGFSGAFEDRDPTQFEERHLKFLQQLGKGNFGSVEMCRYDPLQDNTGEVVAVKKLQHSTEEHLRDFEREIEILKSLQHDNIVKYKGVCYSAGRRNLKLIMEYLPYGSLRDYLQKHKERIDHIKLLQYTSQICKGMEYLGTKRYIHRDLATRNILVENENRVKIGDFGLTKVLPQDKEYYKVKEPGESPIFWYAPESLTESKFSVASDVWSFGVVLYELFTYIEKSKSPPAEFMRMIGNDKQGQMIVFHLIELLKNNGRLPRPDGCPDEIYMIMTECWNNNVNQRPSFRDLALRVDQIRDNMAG
# Description: NVS_ENZ_hJak2 is a biochemical, single-readout assay that uses extracted gene-proteins in a cell-free assay. Measurements were taken 1 hour after chemical dosing in a 384-well plate.NVS_ENZ_hJak2 is one of one assay component(s) measured or calculated from the NVS_ENZ_hJak2 assay. It is designed to make measurements of enzyme activity, a form of enzyme reporter, as detected with fluorescence intensity signals by Fluorescence and electrophoretic mobility shift technology.Data from the assay component NVS_ENZ_hJak2 was analyzed into 1 assay endpoint. This assay endpoint, NVS_ENZ_hJak2, was analyzed in the positive analysis fitting direction relative to DMSO as the negative control and baseline of activity. Using a type of enzyme reporter, loss-of-signal activity can be used to understand changes in the enzymatic activity as they relate to the gene JAK2. Furthermore, this assay endpoint can be referred to as a primary readout, because this assay has produced multiple assay endpoints where this one serves a enzymatic activity function. To generalize the intended target to other relatable targets, this assay endpoint is annotated to the kinase intended target family, where the subfamily is non-receptor tyrosine kinase.
# Binding assays used specific radioligands (tritiated, iodinated) with non-radioactive competitive displacement ligands in agonist or antagonist protocols (as indicated) and various reference compounds and inhibitors to titrate specific binding to receptors and transporters. Most enzyme assays (CYPs, kinases, phosphatases, proteases, HDACs) used recombinant protein and specific substrates (fluorescence mostly, some colorimetric and radioactive) and inhibitors, followed by a biochemical separation of substrate and product. All assays for the biochemical HTS were initially run in duplicate at a single concentration (10 uM for CYP450 assays and 25 uM for all others). Assay-chemical combinations meeting a pre-defined threshold (e.g., 30% inhibition and other criteria defined below) were then run in singleton concentration-response format with maximum concentration of 20 uM for CYPs and 50 uM for all others. Each assay was run with positive and negative controls, and concurrent controls on every plate. The follow-up (secondary) screen tested active chemical-pairs in concentration series, as well as a few additional assays not tested in the primary screen, some selected negative inactives, and several cases re-run in the concentration series for confirmatory purposes.
# [2] = molecular target: human Matrix Metalloproteinase-1 (MMP1), MMP1 (gene 4312) (UniProt P03956); experiment: NVS_ENZ_hMMP1: NovaScreen (NVS) Enzymatic Assay for human Matrix Metalloproteinase-1 (MMP1) (AID 2283181)
# Sequence of human Matrix Metalloproteinase-1 (MMP1), MMP1 (gene 4312) (P03956 whole entry, looked up): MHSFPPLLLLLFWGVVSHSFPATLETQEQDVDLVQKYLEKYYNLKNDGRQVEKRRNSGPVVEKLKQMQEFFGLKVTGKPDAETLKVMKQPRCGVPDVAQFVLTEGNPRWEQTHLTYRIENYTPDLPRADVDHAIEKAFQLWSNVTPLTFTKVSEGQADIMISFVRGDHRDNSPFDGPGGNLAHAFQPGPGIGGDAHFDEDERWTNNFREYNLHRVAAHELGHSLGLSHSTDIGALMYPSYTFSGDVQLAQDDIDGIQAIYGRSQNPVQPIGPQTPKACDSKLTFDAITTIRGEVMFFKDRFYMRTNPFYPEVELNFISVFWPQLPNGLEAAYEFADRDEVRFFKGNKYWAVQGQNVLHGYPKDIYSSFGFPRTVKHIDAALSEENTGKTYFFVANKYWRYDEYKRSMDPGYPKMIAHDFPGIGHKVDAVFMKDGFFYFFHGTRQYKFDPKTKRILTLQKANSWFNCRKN
# Summary of the method: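 Cell-free fluorescent substrate assay of human MMP1, read after 1 h. A single 25 uM duplicate screen was followed by concentration series to a maximum of 50 uM for actives meeting threshold; inhibition analysed against DMSO baseline.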
# [3] = molecular target: human Mitogen-Activated Protein Kinase 1 (MAPK 1), MAPK1 (gene 5594) (UniProt P28482); experiment: NVS_ENZ_hMAPK1: NovaScreen (NVS) Enzymatic Assay for human Mitogen-Activated Protein Kinase 1 (MAPK 1) (AID 2283175)
# Sequence of human Mitogen-Activated Protein Kinase 1 (MAPK 1), MAPK1 (gene 5594) (P28482 whole entry, looked up): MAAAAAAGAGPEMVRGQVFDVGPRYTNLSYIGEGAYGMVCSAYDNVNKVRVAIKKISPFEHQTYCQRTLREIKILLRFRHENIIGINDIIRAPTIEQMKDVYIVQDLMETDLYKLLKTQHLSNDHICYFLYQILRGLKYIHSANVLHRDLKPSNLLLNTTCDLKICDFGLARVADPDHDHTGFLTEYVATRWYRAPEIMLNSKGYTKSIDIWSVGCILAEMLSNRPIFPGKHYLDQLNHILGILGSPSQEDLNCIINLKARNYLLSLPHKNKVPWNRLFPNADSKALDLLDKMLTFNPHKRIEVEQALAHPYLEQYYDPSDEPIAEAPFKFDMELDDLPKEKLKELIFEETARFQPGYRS
# Summary of the method: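 Cell-free recombinant human MAPK1 enzymatic assay, fluorescence/electrophoretic mobility shift read at 1 h; loss of signal vs DMSO. Primary screen in duplicate at 25 uM; actives (e.g. ≥30% inhibition) run as concentration-response up to 50 uM.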
# [4] = molecular target: Mitogen-activated protein kinase 3 (Homo sapiens) (UniProt P27361); experiment: NVS_ENZ_hMAPK3: NovaScreen (NVS) Enzymatic Assay for human Mitogen-Activated Protein Kinase 3 (MAPK 3) (AID 2283177)
# Sequence of Mitogen-activated protein kinase 3 (Homo sapiens) (P27361 whole entry, looked up): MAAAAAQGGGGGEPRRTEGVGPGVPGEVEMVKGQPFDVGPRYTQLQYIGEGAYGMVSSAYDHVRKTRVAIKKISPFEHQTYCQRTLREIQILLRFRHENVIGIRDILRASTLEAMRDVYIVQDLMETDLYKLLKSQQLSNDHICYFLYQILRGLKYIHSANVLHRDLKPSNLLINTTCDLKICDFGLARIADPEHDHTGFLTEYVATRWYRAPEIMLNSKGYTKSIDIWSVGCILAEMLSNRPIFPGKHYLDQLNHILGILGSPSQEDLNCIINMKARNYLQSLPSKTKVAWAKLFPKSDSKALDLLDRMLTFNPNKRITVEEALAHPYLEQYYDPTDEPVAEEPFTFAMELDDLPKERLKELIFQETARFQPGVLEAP
# Summary of the method: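 Chemicals were first tested in duplicate at 25 uM, with hits re-run as concentration series (max 50 uM). Recombinant enzyme activity, measured 1 h post-dose in a cell-free format, was read by fluorescence/mobility shift relative to DMSO.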
# [5] = molecular target: human MAP Kinase-Activated Protein Kinase 2 (MAPKAPK2), MAPKAPK2 (gene 9261) (UniProt P49137); experiment: NVS_ENZ_hMAPKAPK2: NovaScreen (NVS) Enzymatic Assay for human MAP Kinase-Activated Protein Kinase 2 (MAPKAPK2) (AID 2283178)
# Sequence of human MAP Kinase-Activated Protein Kinase 2 (MAPKAPK2), MAPKAPK2 (gene 9261) (P49137 whole entry, looked up): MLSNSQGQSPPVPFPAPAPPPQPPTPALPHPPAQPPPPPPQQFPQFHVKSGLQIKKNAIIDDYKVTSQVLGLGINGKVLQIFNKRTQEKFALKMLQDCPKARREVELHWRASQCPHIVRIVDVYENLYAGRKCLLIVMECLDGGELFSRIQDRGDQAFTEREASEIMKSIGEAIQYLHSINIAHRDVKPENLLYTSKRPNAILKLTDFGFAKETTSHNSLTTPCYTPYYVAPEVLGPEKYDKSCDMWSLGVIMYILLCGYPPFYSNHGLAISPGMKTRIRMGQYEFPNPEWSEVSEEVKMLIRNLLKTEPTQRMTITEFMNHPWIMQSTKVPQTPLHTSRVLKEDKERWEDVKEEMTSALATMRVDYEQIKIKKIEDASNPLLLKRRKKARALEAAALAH
# Summary of the method: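 Chemicals screened in duplicate at 25 uM, then to 50 uM top concentration in concentration-response, against recombinant human MAPKAPK2; substrate conversion read 1 hr post-dosing by fluorescence after electrophoretic mobility-shift separation, loss-of-signal relative to DMSO.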
# [6] = molecular target: human Matrix Metalloproteinase-7 (MMP7), MMP7 (gene 4316) (UniProt P09237); experiment: NVS_ENZ_hMMP7: NovaScreen (NVS) Enzymatic Assay for human Matrix Metalloproteinase-7 (MMP7) (AID 2283183)
# Sequence of human Matrix Metalloproteinase-7 (MMP7), MMP7 (gene 4316) (P09237 whole entry, looked up): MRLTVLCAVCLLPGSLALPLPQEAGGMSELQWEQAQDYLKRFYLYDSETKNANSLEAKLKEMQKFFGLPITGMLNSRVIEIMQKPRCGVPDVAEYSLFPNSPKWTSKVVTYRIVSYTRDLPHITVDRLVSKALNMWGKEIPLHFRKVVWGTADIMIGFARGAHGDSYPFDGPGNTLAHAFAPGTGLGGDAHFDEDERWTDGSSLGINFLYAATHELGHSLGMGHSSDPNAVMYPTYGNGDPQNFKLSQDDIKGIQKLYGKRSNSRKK
# Summary of the method: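 Compounds first tested at 25 uM in duplicate, then at up to 50 uM in concentration series if active. Protease activity measured by fluorescence intensity 1 h after dosing, with fitting relative to DMSO.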
# [7] = molecular target: human MET Proto-Oncogene, Receptor Tyrosine Kinase (MET), MET (gene 4233) (UniProt P08581); experiment: NVS_ENZ_hMet: NovaScreen (NVS) Enzymatic Assay for human MET Proto-Oncogene, Receptor Tyrosine Kinase (MET) (AID 2283180)
# Sequence of human MET Proto-Oncogene, Receptor Tyrosine Kinase (MET), MET (gene 4233) (P08581 whole entry, looked up): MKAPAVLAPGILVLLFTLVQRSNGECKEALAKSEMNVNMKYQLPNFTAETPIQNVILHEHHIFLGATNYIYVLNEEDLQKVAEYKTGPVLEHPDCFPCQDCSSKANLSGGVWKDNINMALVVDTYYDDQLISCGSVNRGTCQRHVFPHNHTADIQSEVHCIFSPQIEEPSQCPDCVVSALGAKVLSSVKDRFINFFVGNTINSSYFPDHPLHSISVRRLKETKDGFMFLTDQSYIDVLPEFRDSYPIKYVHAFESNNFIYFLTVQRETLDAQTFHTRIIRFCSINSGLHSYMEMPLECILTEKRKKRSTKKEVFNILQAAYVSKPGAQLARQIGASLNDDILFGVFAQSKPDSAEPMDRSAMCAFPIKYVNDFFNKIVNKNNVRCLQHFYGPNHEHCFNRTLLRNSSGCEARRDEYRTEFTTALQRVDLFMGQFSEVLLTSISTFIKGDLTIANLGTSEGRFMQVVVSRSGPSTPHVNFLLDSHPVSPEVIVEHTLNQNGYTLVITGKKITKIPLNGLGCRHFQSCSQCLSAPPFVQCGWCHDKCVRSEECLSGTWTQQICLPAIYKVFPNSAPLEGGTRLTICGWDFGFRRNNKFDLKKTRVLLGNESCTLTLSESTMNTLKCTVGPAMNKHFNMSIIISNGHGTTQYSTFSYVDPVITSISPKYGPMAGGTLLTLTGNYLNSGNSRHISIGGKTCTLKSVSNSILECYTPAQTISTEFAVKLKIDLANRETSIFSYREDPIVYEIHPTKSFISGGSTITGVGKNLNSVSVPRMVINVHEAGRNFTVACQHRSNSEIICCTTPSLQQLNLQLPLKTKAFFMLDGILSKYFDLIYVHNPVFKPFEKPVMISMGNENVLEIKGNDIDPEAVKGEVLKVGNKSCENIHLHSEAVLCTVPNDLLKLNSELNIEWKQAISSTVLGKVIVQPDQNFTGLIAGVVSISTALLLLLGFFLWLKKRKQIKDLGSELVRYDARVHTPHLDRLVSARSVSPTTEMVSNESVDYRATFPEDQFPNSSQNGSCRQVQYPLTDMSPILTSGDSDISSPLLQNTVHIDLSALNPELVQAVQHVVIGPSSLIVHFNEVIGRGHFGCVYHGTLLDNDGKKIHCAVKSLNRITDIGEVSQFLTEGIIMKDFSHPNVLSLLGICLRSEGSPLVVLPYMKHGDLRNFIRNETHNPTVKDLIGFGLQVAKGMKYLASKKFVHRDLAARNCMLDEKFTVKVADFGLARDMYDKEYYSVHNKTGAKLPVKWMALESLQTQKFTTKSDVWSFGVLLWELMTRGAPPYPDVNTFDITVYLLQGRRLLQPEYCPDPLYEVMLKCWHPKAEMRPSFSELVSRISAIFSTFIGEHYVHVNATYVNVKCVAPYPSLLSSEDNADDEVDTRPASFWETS
# Summary of the method: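 Hits from a 25 uM duplicate screen were retested in concentration series up to 50 uM. Enzyme activity was measured by fluorescence after electrophoretic separation of product from substrate, 1 h after compound addition, relative to DMSO.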
# [8] = molecular target: Collagenase 3 (Homo sapiens) (UniProt P45452); experiment: NVS_ENZ_hMMP13: NovaScreen (NVS) Enzymatic Assay for human Matrix Metalloproteinase-13 (MMP13) (AID 2283182)
# Summary of the method: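 Recombinant MMP13 cleaving fluorescent substrate, cell-free, measured 1 h after dosing. Primary duplicate screen at 25 uM; actives tested in concentration-response up to 50 uM; loss of signal relative to DMSO.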
# [9] = molecular target: human c-Jun N-terminal Kinases (JNK2), MAPK9 (gene 5601) (UniProt P45984); experiment: NVS_ENZ_hJNK2: NovaScreen (NVS) Enzymatic Assay for human c-Jun N-terminal Kinases (JNK2) (AID 2283171)
# Sequence of human c-Jun N-terminal Kinases (JNK2), MAPK9 (gene 5601) (P45984 whole entry, looked up): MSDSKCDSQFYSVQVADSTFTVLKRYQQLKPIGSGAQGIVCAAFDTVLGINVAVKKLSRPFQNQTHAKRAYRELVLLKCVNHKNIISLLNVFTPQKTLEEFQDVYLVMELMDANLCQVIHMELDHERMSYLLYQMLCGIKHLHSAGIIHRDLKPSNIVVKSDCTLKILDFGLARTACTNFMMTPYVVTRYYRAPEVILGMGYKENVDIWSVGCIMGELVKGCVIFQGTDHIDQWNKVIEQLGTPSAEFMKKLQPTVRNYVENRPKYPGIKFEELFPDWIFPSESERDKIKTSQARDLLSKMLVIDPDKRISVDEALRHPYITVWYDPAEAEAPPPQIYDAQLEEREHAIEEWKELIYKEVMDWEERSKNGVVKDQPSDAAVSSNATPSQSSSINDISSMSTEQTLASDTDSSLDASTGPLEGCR
# Summary of the method: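 Chemicals first tested in duplicate at 25 uM, then in singleton concentration series up to 50 uM, against extracted JNK2 enzyme. Activity loss read by fluorescence with mobility-shift separation 1 h post-dose; DMSO baseline.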
# [10] = molecular target: human Matrix Metalloproteinase-2 (MMP2), MMP2 (gene 4313) (UniProt P08253); experiment: NVS_ENZ_hMMP2: NovaScreen (NVS) Enzymatic Assay for human Matrix Metalloproteinase-2 (MMP2) (AID 2283184)
# Description: NVS_ENZ_hMMP2 is a biochemical, single-readout assay that uses extracted gene-proteins in a cell-free assay. Measurements were taken 1 hour after chemical dosing in a 96-well plate.NVS_ENZ_hMMP2 is one of one assay component(s) measured or calculated from the NVS_ENZ_hMMP2 assay. It is designed to make measurements of enzyme activity, a form of enzyme reporter, as detected with fluorescence intensity signals by Fluorescence technology.Data from the assay component NVS_ENZ_hMMP2 was analyzed into 1 assay endpoint. This assay endpoint, NVS_ENZ_hMMP2, was analyzed in the positive analysis fitting direction relative to DMSO as the negative control and baseline of activity. […] Furthermore, this assay endpoint can be referred to as a primary readout, because this assay has produced multiple assay endpoints where this one serves a enzymatic activity function. […]
# Binding assays used specific radioligands (tritiated, iodinated) with non-radioactive competitive displacement ligands in agonist or antagonist protocols (as indicated) and various reference compounds and inhibitors to titrate specific binding to receptors and transporters. Most enzyme assays (CYPs, kinases, phosphatases, proteases, HDACs) used recombinant protein and specific substrates (fluorescence mostly, some colorimetric and radioactive) and inhibitors, followed by a biochemical separation of substrate and product. […]
structure (smiles),measurement,setting,value
Clc1ccc(C(c2ccccc2Cl)C(Cl)(Cl)Cl)cc1 (configuration not stated),outcome,[1],inactive
O=C(O)C(F)(F)C(F)(F)C(F)(F)C(F)(F)C(F)(F)C(F)(F)C(F)(F)C(F)(F)C(F)(F)F,outcome,[2],inactive
Cc1cc2c3c(c1)C(c1ccccc1)=N[C@@H](NC(=O)c1ccncc1)C(=O)N3CC2,outcome,[1],inactive
O=S(=O)(O)C(F)(F)C(F)(F)C(F)(F)C(F)(F)C(F)(F)C(F)(F)F,outcome,[1],inactive
same,outcome,[3],inactive
same,outcome,[4],inactive
same,outcome,[5],inactive
same,outcome,[6],inactive
CC#Cc1cc(C)nc(Nc2ccccc2)n1,outcome,[4],inactive
CCNc1nc(NC(C)C)nc(SC)n1,outcome,[3],inactive
Cc1cccc([N+](=O)[O-])c1,outcome,[4],inactive
CCOCCOC(C)=O,outcome,[5],inactive
Cc1ccccc1[N+](=O)[O-],outcome,[7],inactive
CCCCCCCCCC[N+](C)(C)CCCCCCCCCC,outcome,[2],inactive
same,outcome,[8],inactive
CC(C)C(=O)OCC(C)(C)C(OC(=O)C(C)C)C(C)C (configuration not stated),outcome,[1],inactive
same,outcome,[9],inactive
same,outcome,[4],inactive
same,outcome,[5],inactive
same,outcome,[10],inactive
Oc1ccc(C(c2ccc(O)cc2)(C(F)(F)F)C(F)(F)F)cc1,AC50,[2],5.26 µM (active)
same,outcome,[6],inactive
O=C(N[C@H]1CN2CCC1CC2)c1cc2ccoc2cn1,outcome,[6],inactive
CC(C)(c1ccccc1)c1ccc(O)cc1,AC50,[2],10.5 µM (active)
Cc1cccc(C)c1N,outcome,[4],inactive
Cc1ccc(O)c(C)c1,outcome,[7],inactive
O=C(O)C(F)(F)C(F)(F)C(F)(F)C(F)(F)C(F)(F)F,outcome,[1],inactive
same,outcome,[9],inactive
same,outcome,[6],inactive
O=NN(c1ccccc1)c1ccccc1,outcome,[2],inactive
same,outcome,[10],inactive
O=C(O)C(F)(F)C(F)(F)C(F)(F)C(F)(F)C(F)(F)C(F)(F)C(F)(F)C(F)(F)F,outcome,[7],inactive
CC1=C2C[C@H]3[C@@H](CC=C4C[C@@H](O)CC[C@@]43C)[C@@H]2CC[C@]12O[C@@H]1C[C@H](C)CN[C@H]1[C@H]2C,outcome,[9],inactive
same,outcome,[4],inactive
same,outcome,[5],inactive
same,outcome,[7],inactive
ClC1=C(Cl)[C@]2(Cl)[C@@H]3[C@@H](Cl)[C@H]4O[C@H]4[C@@H]3C1(Cl)C2(Cl)Cl,outcome,[4],inactive
